In PubChem BioAssay AID1970 (National Center for Advancing Translational Sciences (NCATS), 2009):
Inconclusive results are not listed. The source made the active and inactive calls. The call rests on the fitted dose curve; in most records, active means well fitted inhibition curve with a large enough effect; inconclusive means small, poorly fitted or top-dose-only effect; inactive means flat fitted curve, though single readings scatter.

Each compound was assayed against Dual specificity protein kinase CLK4 (Homo sapiens) (UniProt Q9HAZ1) (assay: Confirmation Assay for Inhibitors of CDC-like Kinase 4 (Kinase-Glo Assay)). Details: recombinant Clk4, Kinase-Glo ATP depletion luminescence; series mostly up to 47.7 µM.
Chain of Dual specificity protein kinase CLK4 (Homo sapiens) (Q9HAZ1 whole entry, looked up): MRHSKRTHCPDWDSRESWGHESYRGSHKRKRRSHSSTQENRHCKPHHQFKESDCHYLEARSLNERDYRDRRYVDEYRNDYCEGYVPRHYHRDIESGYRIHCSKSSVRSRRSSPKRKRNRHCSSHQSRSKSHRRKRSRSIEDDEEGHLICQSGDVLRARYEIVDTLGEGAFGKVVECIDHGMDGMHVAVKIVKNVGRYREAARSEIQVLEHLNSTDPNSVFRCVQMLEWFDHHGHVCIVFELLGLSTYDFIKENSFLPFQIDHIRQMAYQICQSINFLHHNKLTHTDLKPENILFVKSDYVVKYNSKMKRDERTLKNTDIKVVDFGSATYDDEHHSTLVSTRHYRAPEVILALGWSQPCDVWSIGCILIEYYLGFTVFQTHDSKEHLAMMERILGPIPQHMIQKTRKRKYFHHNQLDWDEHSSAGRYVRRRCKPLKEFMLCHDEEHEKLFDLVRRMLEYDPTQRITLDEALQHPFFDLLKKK
Outline: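 Read-out was Kinase-Glo luciferase luminescence of ATP left after 4.5 h room-temperature reaction. Final conditions: Clk4 25 nM, ATP 1 uM, RS peptide 100 uM, 25 mM Tris pH 7.5, 10 mM MgCl2, 0.5 mM EGTA, 2.5 mM DTT, 0.01% Triton X-100.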

Potency, active:
c1nc(NCCc2cnc[nH]2)c2cc(-c3ccoc3)ccc2n1 0.412 µM
c1cncc(CNc2ncnc3ccc(-c4cccnc4)cc23)c1 7.94 µM
Cc1csc(CNc2ncnc3ccc(-c4ccoc4)cc23)c1 0.355 µM
c1nc(NCC2CCOC2)c2cc(-c3ccc4c(c3)OCO4)ccc2n1 (stereo unspecified) 0.0582 µM
Cc1cccc(CNc2ncnc3ccc(-c4cccnc4)cc23)c1 3.55 µM
OCc1ccc(-c2ccc3ncnc(NCCc4cnc[nH]4)c3c2)o1 0.733 µM
c1cncc(CNc2ncnc3ccc(-c4ccco4)cc23)c1 6.31 µM
Cc1nc(CNc2ncnc3ccc(-c4oc(-c5ccccc5)nc4C)cc23)cs1 2.32 µM
Cc1cccc(-c2ccc3ncnc(NCc4cccc(F)c4)c3c2)c1 4.47 µM
c1c[nH]c(CNc2ncnc3ccc(-c4ccc5c(c4)OCO5)cc23)n1 0.0947 µM
CCOC(=O)c1ccc(-c2ccc3ncnc(NCCc4cnc[nH]4)c3c2)o1 0.0923 µM
Cc1nc(CNc2ncnc3ccc(-c4sc(C)nc4C)cc23)cs1 1.64 µM
Cc1nc(CNc2ncnc3ccc(-c4ccoc4)cc23)cs1 0.232 µM
c1nc(NCCc2cnc[nH]2)c2ccc(-c3ccc4c(c3)OCO4)cc2n1 10.6 µM
CCOC(=O)c1ccoc1-c1ccc2ncnc(NCc3ccc(C)o3)c2c1 5.82 µM
c1cncc(-c2ccc3ncnc(NCc4cccs4)c3c2)c1 3.98 µM
COc1cccc(-c2ccc3ncnc(NCc4ccc5c(c4)OCO5)c3c2)c1 1.41 µM
Cc1ccc(CNc2ncnc3ccc(-c4ccoc4C)cc23)o1 0.368 µM
Cc1csc(CNc2ncnc3ccc(-c4cccnc4)cc23)c1 4.47 µM
c1cncc(CNc2ncnc3ccc(-c4ccc5c(c4)OCCO5)cc23)c1 0.447 µM
COc1cccc(-c2ccc3ncnc(NCc4cc(C)cs4)c3c2)c1 0.794 µM
c1nc(NCC2CCCO2)c2ccc(-c3ccc4c(c3)OCO4)cc2n1 (stereo unspecified) 8.44 µM
CCOC(=O)c1ccc(-c2ccc3ncnc(NCc4ncc[nH]4)c3c2)o1 0.582 µM
Cc1nc(C)c(-c2ccc3ncnc(NCc4ncc[nH]4)c3c2)s1 1.84 µM
CCOC(=O)c1ccoc1-c1ccc2ncnc(NCCc3cnc[nH]3)c2c1 23.2 µM
Cc1occc1-c1ccc2ncnc(NCCc3cnc[nH]3)c2c1 0.519 µM
